# In the supplement of paper PMC8728848:
# This excerpt belongs to a sample that is enriched for the strongest signals.
# B1: Odorranalectin (Odorrana grahami), B3TFE9_RANGR (peptide)
# chain: YASPKCFRYPNGVLACT
# Columns and labels:
# Assay in all cases: glycan array binding signal (z-score within array); higher = stronger binding
# Settings in all cases: glycan notation: IUPAC condensed, linker removed
# [1] = target: Fuc(a1-2)Gal(b1-3)GlcNAc(b1-2)Man(a1-3)[Fuc(a1-2)Gal(b1-3)GlcNAc(b1-2)Man(a1-6)]Man(b1-4)GlcNAc(b1-4)GlcNAc
# Method in brief: (§1)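 Arrays were curated from the Consortium for Functional Glycomics database, 3228 in total, and kept only where the protein sequence was available. Binding is expressed as a within-array Z-score. This score was averaged across arrays of the same protein sequence at different concentrations or buffers and across linkers, and negative values can be read as non-binding.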
# [2] = target: Fuc(a1-2)Gal(b1-3)[Fuc(a1-4)]GlcNAc(b1-2)Man(a1-3)[Fuc(a1-2)Gal(b1-3)[Fuc(a1-4)]GlcNAc(b1-2)Man(a1-6)]Man(b1-4)GlcNAc(b1-4)[Fuc(a1-6)]GlcNAc(b1-4)[Fuc(a1-6)]GlcNAc
# Method in brief: as §1
# [3] = target: Fuc(a1-2)Gal(b1-4)GlcNAc(b1-2)Man(a1-3)[Fuc(a1-2)Gal(b1-4)GlcNAc(b1-2)Man(a1-6)]Man(b1-4)GlcNAc(b1-4)[Fuc(a1-6)]GlcNAc
# Method in brief: as §1
# [4] = target: Fuc(a1-2)Gal(b1-4)[Fuc(a1-3)]GlcNAc(b1-2)Man(a1-3)[Fuc(a1-2)Gal(b1-4)[Fuc(a1-3)]GlcNAc(b1-2)Man(a1-6)]Man(b1-4)GlcNAc(b1-4)[Fuc(a1-6)]GlcNAc
# Method in brief: as §1
# [5] = target: Fuc(a1-2)[Gal(a1-3)]Gal(b1-4)[Fuc(a1-3)]GlcNAc
# Method in brief: as §1
# [6] = target: Fuc(a1-2)[GalNAc(a1-3)]Gal(b1-4)[Fuc(a1-3)]GlcNAc(b1-3)GalNAc
# Method in brief: as §1
# [7] = target: Fuc(a1-2)[GalNAc(a1-4)]Gal(b1-4)GlcNAc
# Method in brief: as §1
# [8] = target: Fuc(a1-3)[Gal(b1-4)]GlcNAc6S
# Method in brief: as §1
# [9] = target: Fuc(b1-3)GlcNAc
# Method in brief: as §1
# [10] = target: Gal(a1-3)Gal(b1-3)GlcNAc(b1-2)Man
# Method in brief: as §1
# [11] = target: Gal(a1-3)Gal(b1-4)[Fuc(a1-3)]GlcNAc
# Method in brief: as §1
# [12] = target: Gal(a1-3)GalNAc
# Method in brief: as §1
# [13] = target: Gal(a1-3)[Gal(a1-4)]Gal(b1-4)GlcNAc
# Method in brief: as §1
# [14] = target: Gal(a1-4)Gal(b1-4)Glc
# Method in brief: as §1
# [15] = target: Gal(b1-3)GalNAc(a1-3)[Fuc(a1-2)]Gal(b1-4)GlcNAc
# Method in brief: as §1
# [16] = target: Gal(b1-3)GlcNAc(b1-3)GalNAc
# Method in brief: as §1
# [17] = target: Gal(b1-3)GlcNAc6S
# Method in brief: as §1
# [18] = target: Gal(b1-3)[Fuc(a1-4)]GlcNAc(b1-2)Man
# Method in brief: as §1
# [19] = target: Gal(b1-3)[Fuc(a1-4)]GlcNAc(b1-2)Man(a1-3)[Gal(b1-3)[Fuc(a1-4)]GlcNAc(b1-2)Man(a1-6)]Man(b1-4)GlcNAc(b1-4)[Fuc(a1-6)]GlcNAc
# Method in brief: as §1
# [20] = target: Gal(b1-3)[Fuc(a1-4)]GlcNAc(b1-6)GalNAc
# Method in brief: as §1
# [21] = target: Gal(b1-4)GlcNAc(b1-3)Gal(b1-4)GlcNAc(b1-2)Man(a1-3)[Gal(b1-4)GlcNAc(b1-3)Gal(b1-4)GlcNAc(b1-2)Man(a1-6)]Man(b1-4)GlcNAc(b1-4)GlcNAc
# Method in brief: as §1
# [22] = target: Gal(b1-4)GlcNAc(b1-3)Gal(b1-4)GlcNAc(b1-2)[Gal(b1-4)GlcNAc(b1-3)Gal(b1-4)GlcNAc(b1-6)]Man(a1-6)[Gal(b1-4)GlcNAc(b1-3)Gal(b1-4)GlcNAc(b1-2)Man(a1-3)]Man(b1-4)GlcNAc(b1-4)[Fuc(a1-6)]GlcNAc
# Method in brief: as §1
# [23] = target: Gal(b1-4)GlcNAc(b1-3)Gal(b1-4)GlcNAc(b1-3)Gal(b1-4)GlcNAc(b1-2)Man(a1-3)[Gal(b1-4)GlcNAc(b1-3)Gal(b1-4)GlcNAc(b1-3)Gal(b1-4)GlcNAc(b1-2)Man(a1-6)]Man(b1-4)GlcNAc(b1-4)GlcNAc
# Method in brief: as §1
# [24] = target: GalNAc(a1-3)GalNAc(b1-3)Gal(a1-4)Gal(b1-4)Glc
# Method in brief: as §1
# [25] = target: GalNAc(b1-4)GlcNAc
# Method in brief: as §1
# [26] = target: GalNAc(b1-4)GlcNAc(b1-3)GalNAc(b1-4)GlcNAc
# Method in brief: as §1
# [27] = target: GlcNAc(a1-4)Gal(b1-4)GlcNAc(b1-3)Gal(b1-4)GlcNAc
# Method in brief: as §1
# [28] = target: GlcNAc(b1-3)Gal(b1-4)GlcNAc(b1-2)[GlcNAc(b1-3)Gal(b1-4)GlcNAc(b1-6)]Man(a1-6)[GlcNAc(b1-3)Gal(b1-4)GlcNAc(b1-2)Man(a1-3)]Man(b1-4)GlcNAc(b1-4)GlcNAc
# Method in brief: as §1
# [29] = target: GlcNAc(b1-3)Gal(b1-4)GlcNAc(b1-3)Gal(b1-4)GlcNAc(b1-2)Man(a1-3)[GlcNAc(b1-3)Gal(b1-4)GlcNAc(b1-3)Gal(b1-4)GlcNAc(b1-2)Man(a1-6)]Man(b1-4)GlcNAc(b1-4)GlcNAc
# Method in brief: as §1
# [30] = target: GlcNAc(b1-3)Gal(b1-4)GlcNAc(b1-3)GalNAc
# Method in brief: as §1
# [31] = target: GlcNAc(b1-3)GalNAc
# Method in brief: as §1
# [32] = target: Neu5Ac(a2-3)Gal(b1-3)GalNAc6S
# Method in brief: as §1
# [33] = target: Neu5Ac(a2-3)Gal(b1-4)GlcNAc(b1-2)[Neu5Ac(a2-3)Gal(b1-4)GlcNAc(b1-4)]Man(a1-3)[GlcNAc(b1-4)][Neu5Ac(a2-3)Gal(b1-4)GlcNAc(b1-2)[Neu5Ac(a2-3)Gal(b1-4)GlcNAc(b1-6)]Man(a1-6)]Man(b1-4)GlcNAc(b1-4)GlcNAc
# Method in brief: as §1
# [34] = target: Neu5Ac(a2-3)Gal(b1-4)[Fuc(a1-3)]GlcNAc(b1-2)Man
# Method in brief: as §1
# [35] = target: Neu5Ac(a2-3)Gal(b1-4)[Fuc(a1-3)]GlcNAc(b1-3)Gal(b1-4)GlcNAc
# Method in brief: as §1
# [36] = target: Neu5Ac(a2-6)Gal
# Method in brief: as §1
# [37] = target: Neu5Ac(a2-6)Gal(b1-4)GlcNAc(b1-2)Man
# Method in brief: as §1
# [38] = target: Neu5Ac(a2-6)Gal(b1-4)GlcNAc(b1-2)Man(a1-3)[GlcNAc(b1-4)][Neu5Ac(a2-6)Gal(b1-4)GlcNAc(b1-2)Man(a1-6)]Man(b1-4)GlcNAc(b1-4)GlcNAc
# Method in brief: as §1
# [39] = target: Neu5Ac(a2-6)Gal(b1-4)GlcNAc(b1-2)[Neu5Ac(a2-6)Gal(b1-4)GlcNAc(b1-4)]Man(a1-3)[GlcNAc(b1-4)][Neu5Ac(a2-6)Gal(b1-4)GlcNAc(b1-4)Man(a1-6)]Man(b1-4)GlcNAc(b1-4)GlcNAc
# Method in brief: as §1
# [40] = target: Neu5Ac(a2-6)Gal(b1-4)GlcNAc(b1-3)Gal(b1-4)GlcNAc(b1-3)Gal(b1-4)GlcNAc(b1-2)Man(a1-3)[Neu5Ac(a2-6)Gal(b1-4)GlcNAc(b1-3)Gal(b1-4)GlcNAc(b1-3)Gal(b1-4)GlcNAc(b1-2)Man(a1-6)]GalNAc
# Method in brief: as §1
# [41] = target: Neu5Ac(a2-8)Neu5Ac(a2-8)Neu5Ac(a2-3)Gal(b1-4)Glc
# Method in brief: as §1
# [42] = target: Neu5Gc(b2-6)Gal(b1-4)GlcNAc
# Method in brief: as §1
binder,measurement,setting,value
B1,glycan array binding signal (z-score),[1],0.133
same,glycan array binding signal (z-score),[2],1.89
same,glycan array binding signal (z-score),[3],-0.142
same,glycan array binding signal (z-score),[4],3.75
same,glycan array binding signal (z-score),[5],0.56
same,glycan array binding signal (z-score),[6],2.29
same,glycan array binding signal (z-score),[7],-0.278
same,glycan array binding signal (z-score),[8],-0.198
same,glycan array binding signal (z-score),[9],-0.094
same,glycan array binding signal (z-score),[10],-0.387
same,glycan array binding signal (z-score),[11],-0.625
same,glycan array binding signal (z-score),[12],0.618
same,glycan array binding signal (z-score),[13],1.47
same,glycan array binding signal (z-score),[14],0.575
same,glycan array binding signal (z-score),[15],-0.258
same,glycan array binding signal (z-score),[16],-0.188
same,glycan array binding signal (z-score),[17],-0.064
same,glycan array binding signal (z-score),[18],3.92
same,glycan array binding signal (z-score),[19],-0.246
same,glycan array binding signal (z-score),[20],-0.061
same,glycan array binding signal (z-score),[21],7.59
same,glycan array binding signal (z-score),[22],0.555
same,glycan array binding signal (z-score),[23],2.11
same,glycan array binding signal (z-score),[24],-0.385
same,glycan array binding signal (z-score),[25],4.83
same,glycan array binding signal (z-score),[26],0.347
same,glycan array binding signal (z-score),[27],-0.376
same,glycan array binding signal (z-score),[28],8.95
same,glycan array binding signal (z-score),[29],3.67
same,glycan array binding signal (z-score),[30],0.083
same,glycan array binding signal (z-score),[31],-0.315
same,glycan array binding signal (z-score),[32],0.438
same,glycan array binding signal (z-score),[33],-0.481
same,glycan array binding signal (z-score),[34],-0.405
same,glycan array binding signal (z-score),[35],-0.026
same,glycan array binding signal (z-score),[36],-0.415
same,glycan array binding signal (z-score),[37],-0.092
same,glycan array binding signal (z-score),[38],-0.309
same,glycan array binding signal (z-score),[39],-0.055
same,glycan array binding signal (z-score),[40],7.51
same,glycan array binding signal (z-score),[41],-0.429
same,glycan array binding signal (z-score),[42],-0.155
